Publication PMC4336329 (PLoS ONE, 2015)
The campaign covered roughly 310,000 compounds. About 14,000 (4.5%) showed an effect of 50% or more. The effect is printed as a negative number. The sample holds strong results, similar compounds and a random draw of the others, so the mix is not that of the screen.

Biological target: human ether-à-go-go-related gene (hERG) potassium channel (human, UniProt Q12809)
Experiment: primary screen, population patch clamp on CHO cells stably expressing hERG; higher = less effect of the substance
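Further: peak tail current of the secondary pulse compared with the same well before compound.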

Chain of human ether-à-go-go-related gene (hERG) potassium channel (Q12809 whole entry, looked up): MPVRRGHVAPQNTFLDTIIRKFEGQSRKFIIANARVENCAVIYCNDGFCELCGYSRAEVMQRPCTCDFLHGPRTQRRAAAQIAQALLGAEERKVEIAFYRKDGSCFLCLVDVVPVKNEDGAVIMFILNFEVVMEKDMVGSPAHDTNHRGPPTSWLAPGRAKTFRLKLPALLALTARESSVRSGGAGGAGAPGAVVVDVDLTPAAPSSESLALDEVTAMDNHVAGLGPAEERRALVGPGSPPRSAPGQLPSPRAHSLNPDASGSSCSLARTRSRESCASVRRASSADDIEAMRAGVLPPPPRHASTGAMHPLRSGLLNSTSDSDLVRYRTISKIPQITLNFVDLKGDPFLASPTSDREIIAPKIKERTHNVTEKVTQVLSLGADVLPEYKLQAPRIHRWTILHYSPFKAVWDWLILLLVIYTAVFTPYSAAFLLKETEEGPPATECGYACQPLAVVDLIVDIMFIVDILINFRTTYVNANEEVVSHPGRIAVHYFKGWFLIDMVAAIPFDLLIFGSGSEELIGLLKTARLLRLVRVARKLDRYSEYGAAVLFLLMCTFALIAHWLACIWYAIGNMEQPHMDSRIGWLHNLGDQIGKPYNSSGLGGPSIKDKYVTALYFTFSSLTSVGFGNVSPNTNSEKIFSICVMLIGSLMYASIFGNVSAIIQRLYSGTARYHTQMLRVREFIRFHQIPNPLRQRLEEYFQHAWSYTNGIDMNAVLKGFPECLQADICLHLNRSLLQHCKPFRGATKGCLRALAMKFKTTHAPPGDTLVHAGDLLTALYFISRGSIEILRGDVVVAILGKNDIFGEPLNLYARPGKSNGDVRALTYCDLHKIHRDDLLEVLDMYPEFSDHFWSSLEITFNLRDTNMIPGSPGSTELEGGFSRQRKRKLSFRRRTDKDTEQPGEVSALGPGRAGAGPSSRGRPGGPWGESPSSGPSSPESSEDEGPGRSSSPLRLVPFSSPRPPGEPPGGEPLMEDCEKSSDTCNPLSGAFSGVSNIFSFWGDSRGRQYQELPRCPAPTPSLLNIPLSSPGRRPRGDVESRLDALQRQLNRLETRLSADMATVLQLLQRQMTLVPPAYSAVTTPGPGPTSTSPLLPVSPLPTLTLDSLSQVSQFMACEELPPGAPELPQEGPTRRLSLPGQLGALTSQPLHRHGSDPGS

Structure (SMILES)	hERG current change (%, negative = inhibition) at 10uM
Cc1cccc(CC2SC(N3CCN(c4ccccc4)CC3)=NC2=O)c1 (stereo not shown)	-53.5%
CCOc1ccc(N(C)S(=O)(=O)c2ccc3[nH]cc(C(=O)NCCCOC)c(=O)c3c2)cc1	3.51%
Cc1ccc(C)c(N2CCN(c3ccncc3N)CC2)c1	-47.8%
CC(C)c1ccc(OCCCCN2CCCCC2)cc1.O=C(O)C(=O)O	-58.8%
COc1cc(C(=O)NCC(c2cccnc2)N2CCN(C)CC2)cc(OC)c1OC (stereo not shown)	12.9%
CCCCNC(=S)NCCN1CCN(C(=S)NCCCC)CC1.Cl	-8.2%
COc1cccc(C(=O)NC2CCCN(C3Cc4ccccc4C3)C2)c1OC (stereo not shown)	-41.7%
CCCCNC(=O)C1CCN(Cc2ccc(OCc3ccccc3)cc2)CC1.O=C(O)C(=O)O	-71.7%
CCC1CCC(N2CCN(c3ccc(F)cc3)CC2)CC1 (stereo not shown)	-52.1%
CC(=O)c1ccc(N2CCN(CC(=O)N(CC(C)C)c3c(N)n(CC(C)C)c(=O)[nH]c3=O)CC2)cc1	10.7%
c1ccc(CC2CCN(Cc3nc(-c4ccccc4)no3)CC2)cc1	-8.93%
O=c1cc(CN2CCN(Cc3ccccc3)CC2)c2ccc(O)cc2o1	-76.8%
CC1(C)CC(C(=O)NCCC(c2ccccc2)c2ccco2)CCO1 (stereo not shown)	-9.31%
Cc1cccc(OCc2n[nH]c(=S)n2-c2ccccc2)c1	10.1%
O=C(COC(=O)c1cc([N+](=O)[O-])ccc1N1CCOCC1)NCCc1ccccc1	-45.4%
CCOCCCn1c(SCC(=O)Nc2cccc(OC)c2)nc2ccccc2c1=O	-58.4%
Cc1noc(C)c1COC(=O)COc1ccc(C#N)cc1	2.8%
CC(C)CC(COCc1ccc(Cl)cc1)N1CCN(C(=O)c2cccc(C(F)(F)F)c2)CCC1=O (stereo not shown)	-38.1%
COc1ccc(F)cc1C(=O)C1CCCN(C(=O)c2ocnc2C)C1 (stereo not shown)	-10.1%
CCC(C#CCN1CCCCC1)(CC)OCCC#N	2.57%
CCNCc1cc(Cl)c(OCc2ccccc2)c(OCC)c1.Cl	-8.51%
COC(C(=O)Nc1ccc(F)cc1)c1ccccc1 (stereo not shown)	-0.691%

Structure (SMILES)	hERG current change (%, negative = inhibition) at 10uM
COc1cccc(CNCc2ccc3c(c2)OCO3)c1.O=C(O)C(=O)O	13.7%
CN1CCN(C(=O)/C=C/c2ccc([N+](=O)[O-])cc2)CC1	-67%
CCC12CCCN3CCc4c(n(c5ccccc45)C(O)(C(=O)OC)C1)C32 (stereo not shown)	-28.9%
CCCn1c2c(c(O)c(C(=O)NC)c1=O)CCCC2	-6.66%
C=CCOc1ccc(CN(C)CC(O)COc2cccc3ccccc23)cc1 (stereo not shown)	-23.2%
O=C(NCc1ccco1)c1sc2ccccc2c1Cl	-9.84%
CCOC(=O)Cc1nc2cc(Cl)ccc2o1	10.7%
Cc1ccc(C2(c3ccccc3)NC(=O)N(CC(=O)N(C)C3CCS(=O)(=O)C3)C2=O)cc1C (stereo not shown)	-22%
COc1ccc2nc(NC(=O)CSc3nnc(C)n3N)sc2c1	0.177%
CC(CC(=O)Nc1ccc(S(=O)(=O)Nc2ncccn2)cc1)c1ccccc1 (stereo not shown)	6.78%
COc1ccccc1N1CCN(C(=O)CSc2ncccc2-c2nc3ccccc3[nH]2)CC1	-23.7%
CCCCOC(=O)c1ccc(NC(=O)CSc2nncn2C)cc1	-4.57%
O=P(O)(CCc1ccccn1)CN1CCCCC1	-67.6%
CC(C)Oc1ccc(S(=O)(=O)N2CCCCC2)cc1NC(=O)CN1C(=O)NC2(CCCC2)C1=O	-2.87%
CCN(CCn1cccn1)Cc1ccccc1OCC(O)CN1CCc2ccccc2C1 (stereo not shown)	-51.5%
Cc1nnc(-c2ccc(N3CCCCCC3)c([N+](=O)[O-])c2)o1	-4.52%
CCOC(=O)c1cnc(SCC(=O)Nc2sc(C)c(C)c2C#N)nc1N	14.2%
CC(C)C1CCN(C(=O)C2CCC(=O)N(CCc3ccc(Cl)cc3)C2)CC1 (stereo not shown)	-52.6%
Cl.O=C(Cc1ccc(Cl)cc1)NCCN1CCCC1	-21.9%
Cc1cc(Br)ccc1NC(=O)CN(C)C(=O)COc1cccc2c1OC(C)(C)C2	-8.15%
OCCCNCc1cccc2ccccc12	-15.8%
Cl.O=C(CN1CCCC1)Nc1ccc(Br)cc1	-1.25%

Structure (SMILES)	hERG current change (%, negative = inhibition) at 10uM
Cn1cc(CN2CCC(CO)(CCCc3ccccc3)CC2)c(-c2ccccc2)n1	-66.3%
COc1ccc(C)cc1NC(=O)CN1CCN(C/C=C/c2ccccc2)CC1	-78.3%
COc1ccc(-c2cn[nH]c2-c2ccc(OCc3ccc([N+](=O)[O-])cc3)cc2O)cc1	-9.1%
O=C(OCc1nnc(-c2ccc([N+](=O)[O-])cc2)o1)C1CC(=O)N(CCc2ccccc2)C1 (stereo not shown)	-61.7%
CN(C)C=O.NS(=O)(=O)c1cccc(NC(=O)CSc2nc3nc(-c4cccs4)cc(C(F)(F)F)c3c(=O)[nH]2)c1	7.85%
O=C(CCCN1C(=O)c2ccccc2C1=O)NCCc1ccc(OC(F)F)cc1	-65.3%
Cc1cc(C(C)(C)C)cc(C)c1C(=O)O	0.0126%
O=C(NCc1ccccc1Cl)C1=CC=CN2CCS(=O)(=O)N=C12	-11.1%
CCCn1c(SCC(=O)Nc2nnc(C)s2)nnc1-c1ccoc1C	3.4%
COc1cc(CNCCNC(=O)c2nonc2N)ccc1OCc1ccc(Cl)nc1.Cl	-56.4%
CC(=O)Nc1ccc(OCC(O)CN2C(C)CCCC2C)cc1.Cl (stereo not shown)	19.1%
Cc1cccc(-n2c(C)nc3c(cnn3-c3ccc(F)cc3)c2=O)c1	-12.6%
CCCCNC(=O)NC1CCCC1	4.48%
O=C(CSC1=Nc2ccccc2C2=NC(CC(=O)NCc3ccco3)C(=O)N12)NCC1CCCO1 (stereo not shown)	7.92%
CCc1cc(C(=O)Cc2ccc(F)cc2)c(O)cc1O	-12.7%
COc1ccccc1C(=O)Nc1ccnn1C1CCN(CC2CC=CCC2)CC1 (stereo not shown)	-82.3%
CC[n+]1c(/C=C/N(C)c2ccccc2)oc2ccccc21.O=S(=O)([O-])CCO	0.826%
Cc1ccc(-c2cc(C(F)(F)F)n3nc(C(=O)NCCCn4ccnc4)cc3n2)cc1C	-20.6%
Cc1cc(C(=O)N(C)CC2CCCN(CCc3ccc(F)cc3)C2)c(C)o1 (stereo not shown)	-75.7%
NNC(=O)c1nc[nH]c1C(=O)Nc1ccccc1	24.1%
Cn1c(=O)c2c(-c3ccc(C(C)(C)C)cc3)n(N3CCOCC3)cc2n(C)c1=O	-26.7%
CSc1ccc(CN(C)C(C)C(=O)NCc2ccccc2)cc1 (stereo not shown)	-32.8%

Structure (SMILES)	hERG current change (%, negative = inhibition) at 10uM
O=C(Nc1ccccc1C(=O)NCCCN1CCOCC1)c1ccccc1	6.8%
CCCCn1c(O)c(/C(CC)=N/N2CCCCC2c2cccnc2)c(=O)[nH]c1=S (stereo not shown)	-27%
CC(C)Oc1ccccc1-c1cc(C(=O)N/N=C/c2cccnc2)c2ccccc2n1	-51.1%
O=[N+]([O-])c1ccc(SCCc2ccccn2)cc1	-44.3%
CCOc1ccc(NC(=S)N2CCCN(Cc3cc(C)ccc3C)C2)cc1	-57.8%
Cc1ccccc1Nc1nc(N)nc(-c2oc3ccccc3c2C)n1	4.69%
C[C@H](NC(=O)c1nc[nH]c1C(=O)N1CCN(C(=O)OC(C)(C)C)CC1)c1ccccc1	12.4%
Cc1cc(C)c(C(=O)OCC(=O)NC(=O)c2ccccc2)c(C)c1	11.9%
Cc1sc2ncnc(N3CCC(C(=O)N(C)CC(=O)Nc4ccc(Cl)c(C(F)(F)F)c4)CC3)c2c1C	3.47%
CCCOc1ccc(/C(O)=C2/C(=O)C(=O)N(CCCOC)C2c2ccncc2)cc1 (stereo not shown)	-53.1%
CN(C/C(O)=C(\C#N)c1ccccc1)C1CCCCC1	-0.409%
Cc1ccc(Oc2ncnc(N)c2[N+](=O)[O-])cc1C	31.8%
O=C1NC(=O)/C(=C\c2ccc(OCc3cccc(C(=O)O)c3)c(Cl)c2)N1	20.1%
COC(=O)C1=C(c2c(C)noc2C)C[C@@H]2CC[C@H]1N2C(=O)NCc1ccco1	19%
COc1ccc(C(C(=O)NC2CCCCC2)N2CCC3(CC2)OCCO3)cc1 (stereo not shown)	-8.32%
O=C(O)c1ccc(C2SCC(=O)N2Cc2ccccc2)cc1 (stereo not shown)	-0.7%
CSc1ccc(CNC(=O)C2Cc3cc(S(=O)(=O)N4CCCC4)ccc3N2C(C)=O)cc1 (stereo not shown)	-38.2%
Cc1cccc(/C=C2\Sc3ccc(C(=O)N4CCCCC4)cc3N(C)C2=O)c1	12.1%
Cc1oc(-c2ccc(Cl)cc2)nc1CS(=O)CC(=O)NC1CC1 (stereo not shown)	8.75%
CN(Cc1ccco1)C(=O)c1ccc(OC2CCN(Cc3ccccn3)CC2)cc1	-6.63%
Cl.O=C(NCCCN1CCOCC1)c1c(O)c2ccccc2[nH]c1=O	-47.9%
O=c1c2ccccc2nc(-c2ccccc2)n1CCCn1ccnc1	-31.9%
